Laboratory results: PubChem BioAssay (EPA / NIEHS)
Calls of active or inactive are those of the source. The calls were made as follows: active = hit-call score of the fitted dose curve at least 0.9, where 1 is the maximum; inactive = score below 0.9.

Assays:
[1] = molecular target: Nuclear respiratory factor 1 (Homo sapiens) (UniProt Q16656); experiment: ATG_NRF1_CIS: Attagene CIS-FACTORIAL HepG2 Assay for human Nuclear Respiratory Factor 1 (NRF1) Orphan Gene (AID 2282987); conditions: HepG2 NRF1 cis-element reporter, Attagene multiplex; actives raise or lower the signal
Nuclear respiratory factor 1 (Homo sapiens), sequence (Q16656 whole entry, looked up): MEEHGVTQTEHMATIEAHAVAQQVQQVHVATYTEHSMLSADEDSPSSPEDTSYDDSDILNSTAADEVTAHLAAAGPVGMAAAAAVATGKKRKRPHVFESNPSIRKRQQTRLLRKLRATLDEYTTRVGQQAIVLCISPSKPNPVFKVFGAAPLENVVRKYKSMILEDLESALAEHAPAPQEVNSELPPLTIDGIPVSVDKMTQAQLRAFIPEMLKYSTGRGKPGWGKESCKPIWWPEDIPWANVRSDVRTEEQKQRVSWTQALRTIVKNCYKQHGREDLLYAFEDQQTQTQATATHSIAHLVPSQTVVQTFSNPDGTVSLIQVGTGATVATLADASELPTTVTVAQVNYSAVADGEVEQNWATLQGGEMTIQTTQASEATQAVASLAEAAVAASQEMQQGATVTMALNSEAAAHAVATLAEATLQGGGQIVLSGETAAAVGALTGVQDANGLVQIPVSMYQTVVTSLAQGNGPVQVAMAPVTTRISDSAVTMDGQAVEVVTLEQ
How it was run: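 Endogenous NRF1-driven reporter transcription measured in transiently transfected human HepG2 liver cells. Readout: reporter mRNA by RT-PCR and capillary electrophoresis with fluorescence detection, 24 h post-dosing. Gain or loss of signal fitted relative to DMSO baseline.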

[2] = ATG_NFI_CIS: Attagene CIS-FACTORIAL HepG2 Assay for human Nuclear Factor I (NFI) (AID 2282989); conditions: HepG2 cis-regulatory reporter, NFI response element transcription; actives raise or lower the signal
How it was run: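 Reporter transcription driven by endogenous transcription factors in HepG2 cells; 24 h treatment. Quantitation by labelled RT-PCR fragments on capillary electrophoresis, gain- or loss-of-signal relative to DMSO.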

[3] = molecular target: Myc proto-oncogene protein (Homo sapiens) (UniProt P01106); experiment: ATG_Myc_CIS: Attagene CIS-FACTORIAL HepG2 Assay for human Myelocytomatosis (Myc) Proto-Oncogene Transcription Factor (AID 2282990); conditions: HepG2, Attagene cis-reporter transcription factor activity; actives raise or lower the signal
Myc proto-oncogene protein (Homo sapiens), sequence (P01106 whole entry, looked up): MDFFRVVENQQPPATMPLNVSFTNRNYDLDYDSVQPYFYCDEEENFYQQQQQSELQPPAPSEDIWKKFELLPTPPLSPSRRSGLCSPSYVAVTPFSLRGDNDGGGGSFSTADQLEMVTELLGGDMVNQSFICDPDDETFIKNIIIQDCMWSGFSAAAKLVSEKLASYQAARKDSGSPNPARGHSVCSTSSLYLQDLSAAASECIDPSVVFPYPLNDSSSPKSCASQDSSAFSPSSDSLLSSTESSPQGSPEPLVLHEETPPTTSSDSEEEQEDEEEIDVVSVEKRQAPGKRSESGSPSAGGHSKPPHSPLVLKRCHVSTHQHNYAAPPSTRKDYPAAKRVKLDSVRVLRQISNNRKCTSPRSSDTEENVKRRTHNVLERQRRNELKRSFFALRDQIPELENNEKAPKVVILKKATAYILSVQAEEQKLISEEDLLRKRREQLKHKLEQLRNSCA
How it was run: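 DMSO-normalised, bidirectionally fitted reporter mRNA signal. HepG2 cells transfected with cis reporter constructs, treated 24 h; transcripts detected by RT-PCR, 6-FAM primer extension and CE.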

[4] = ATG_NRF2_ARE_CIS: Attagene CIS-FACTORIAL HepG2 Assay for human Nuclear Factor Erythroid 2 Related Factor 2 (NFR2) response to Antioxidant Response Elements (ARE) (AID 2282992); conditions: HepG2 Attagene ARE/NRF2 reporter, transcription factor activity; actives raise or lower the signal
How it was run: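 Fluorescence intensity of reporter-specific cDNA fragments, separated by capillary electrophoresis, reflects mRNA induction in transfected HepG2 cells at 24 h. Activity is fitted bidirectionally, DMSO serving as baseline.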

[5] = ATG_Oct_MLP_CIS: Attagene CIS-FACTORIAL HepG2 Assay for human Octamer-Binding Transcription Factor (Oct) (AID 2282993); conditions: HepG2 Attagene cis-factorial Oct reporter, mRNA; actives raise or lower the signal
How it was run: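 Transfected HepG2 cells, 24 h treatment. Reporter mRNA quantified by RT-PCR–capillary electrophoresis; bidirectional fitting against DMSO.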

[6] = molecular target: Cellular tumor antigen p53 (Homo sapiens) (UniProt P04637); experiment: ATG_p53_CIS: Attagene CIS-FACTORIAL HepG2 Assay for human p53 Transcription Factor (AID 2282994); conditions: HepG2 p53 cis-element reporter, Attagene mRNA; actives raise or lower the signal
Cellular tumor antigen p53 (Homo sapiens), sequence (P04637 whole entry, looked up): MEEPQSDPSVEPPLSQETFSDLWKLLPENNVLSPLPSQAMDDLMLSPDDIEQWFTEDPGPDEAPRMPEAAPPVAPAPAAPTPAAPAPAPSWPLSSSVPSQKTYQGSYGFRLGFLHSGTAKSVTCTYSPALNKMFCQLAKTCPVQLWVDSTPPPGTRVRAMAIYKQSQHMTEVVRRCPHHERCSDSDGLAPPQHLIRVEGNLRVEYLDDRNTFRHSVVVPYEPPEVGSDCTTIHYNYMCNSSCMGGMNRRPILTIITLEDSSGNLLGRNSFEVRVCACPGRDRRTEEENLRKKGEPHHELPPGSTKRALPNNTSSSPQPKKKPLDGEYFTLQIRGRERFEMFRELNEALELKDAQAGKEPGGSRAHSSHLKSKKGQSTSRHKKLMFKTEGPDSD
How it was run: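 Transiently transfected HepG2 (multiple cis reporter transcription units); exposure 24 h; reporter RNA via RT-PCR, 6-FAM extension, 2 h HpaI digest at 37 C, CE detection; DMSO baseline.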

[7] = BSK_3C_TissueFactor: BioMAP Diversity Plus: 3C Assay for Tissue Factor Biomarker Activity (AID 2282997); conditions: BioMAP 3C HUVEC, tissue factor biomarker readout; actives raise or lower the signal
How it was run: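 After a 24 h chemical exposure of primary human umbilical vein endothelial cells, Tissue Factor levels were quantified by ELISA.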

[8] = BSK_3C_uPAR: BioMAP Diversity Plus: 3C Assay for Urokinase-type plasminogen activator receptor (uPAR) Biomarker Activity (AID 2282998); conditions: BioMAP 3C HUVEC, uPAR biomarker ELISA; actives raise or lower the signal
How it was run: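 Readout: ELISA for surface uPAR. System: human umbilical vein endothelial primary cells, 24 h after chemical exposure. Analysis: bidirectional fit, DMSO baseline.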

[9] = BSK_3C_VCAM1: BioMAP Diversity Plus: 3C Assay for Vascular cell adhesion molecule 1 (VCAM1) Biomarker Activity (AID 2282999); conditions: BioMAP 3C HUVEC, VCAM1 ELISA, cytokine-stimulated; actives raise or lower the signal
How it was run: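 Vascular primary endothelium (human umbilical vein) was exposed to chemicals and assayed 24 h later. VCAM-1 levels came from ELISA, with DMSO serving as baseline for bidirectional fitting.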

[10] = ATG_NF_kB_CIS: Attagene CIS-FACTORIAL HepG2 Assay for human Nuclear Factor Kappa B (NF-kB) (AID 2282991); conditions: HepG2 Attagene cis-factorial NF-kB reporter mRNA; actives raise or lower the signal
How it was run: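 Read-out: reporter transcript levels quantified by RT-PCR plus capillary electrophoresis of 6-FAM-labelled, HpaI-cut fragments. Transfected HepG2 cells, 24 h compound exposure, endogenous NF-kB-driven cis element; gain or loss scored versus DMSO.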

Measured: AC50

c1ccc2c(c1)[nH]c1ccccc12
not listed: [10]
inactive: all other assays above

CCCCC(=O)O
inactive: [1] | [2] | [3] | [4] | [5] | [6]

Cc1ccc([N+](=O)[O-])cc1N
not listed: [10]
inactive: all other assays above

CCCCCCCCC(CO)CCCCCC (stereo unspecified)
active: [1] 117 µM | [3] 179 µM | [4] 81.3 µM
not listed: [6] | [10]
inactive: all other assays above

C=Cc1cccc(C)c1
inactive: [1] | [2] | [3] | [4] | [5] | [6]

CC1=CCC(C(C)C)C=C1 (stereo unspecified)
active: [4] 25.3 µM
inactive: [1] | [2] | [3] | [5] | [6]

C=CC(=O)OCCCCCCOC(=O)C=C
active: [4] 6.61 µM | [5] 26.2 µM | [6] 174 µM | [7] 3.97 µM | [8] 20 µM | [9] 10.4 µM
inactive: [1] | [2] | [3]

CC(CC=O)CC(C)(C)C (stereo unspecified)
inactive: [1] | [2] | [3] | [4] | [5]

C=C(C)C1CC=C(C)C(OC(C)=O)C1 (stereo unspecified)
inactive: [1] | [2] | [3] | [4] | [5] | [6]

CCCCCC1=CCCC1=O
active: [4] 55.8 µM
not listed: [2] | [6]
inactive: all other assays above

CCC1COC(=O)O1 (stereo unspecified)
inactive: [2] | [3] | [10] | [4] | [5] | [6]

O=C(O)CC(C(=O)O)S(=O)(=O)O (stereo unspecified)
inactive: [1] | [3] | [4] | [5] | [6]

CC(C)(CO)COC(=O)C(C)(C)CO
inactive: [2] | [3] | [10] | [4] | [5] | [6]

CC1CCC(=O)C1=O (stereo unspecified)
inactive: [1] | [3] | [4] | [5]

CC1=C(O)C(=O)C(C)O1 (stereo unspecified)
inactive: [1] | [3] | [10] | [4] | [5] | [6]

CC(=O)OC1CCCCC1C(C)(C)C (stereo unspecified)
inactive: [1] | [3] | [10] | [4] | [5] | [6]

Nc1ccnc(=O)[nH]1
inactive: [1] | [3] | [10] | [4] | [5]

Cc1ccc2c(c1)CCCN2
inactive: [1] | [3] | [10] | [4] | [5]

CCOC(=O)OC(=O)OCC
inactive: [1] | [3] | [10] | [4] | [5] | [6]

CCCCCCCCCCCCCCCCCCOS(=O)(=O)O
active: [1] 49.5 µM | [10] 58.1 µM | [4] 13.7 µM | [6] 18.4 µM
inactive: [3] | [5]

CCC(C)N (stereo unspecified)
inactive: [1] | [3] | [10] | [4] | [5]

O=C(Cl)c1ccc(C(=O)Cl)cc1
inactive: [1] | [3] | [4] | [5] | [6]

CCNc1nc(NC(C)(C)C)nc(OC)n1
not listed: [2]
inactive: all other assays above

CC(=O)c1ccccc1O
inactive: [1] | [3] | [10] | [4] | [5] | [6]

O=C(O[C@@H]1Cc2c(O)cc(O)cc2O[C@@H]1c1cc(O)c(O)c(O)c1)c1cc(O)c(O)c(O)c1
inactive: [1] | [3] | [10] | [4] | [5] | [6]

Cc1c(C(=O)c2c[nH]n(C)c2=O)ccc(S(C)(=O)=O)c1C1=NOCC1
inactive: [1] | [3] | [10] | [4] | [5] | [6]

CCCCOC(=O)CCC(C)=O
inactive: [1] | [3] | [10] | [4] | [5]

CC(=O)OCC=C(C)C
inactive: [1] | [3] | [10] | [4] | [5] | [6]

Clc1cc(Cl)c(Cl)c(Cl)c1Cl
active: [7] 3.97 µM
not listed: [2] | [6] | [10]
inactive: all other assays above

CCCCC(CC)COC(=O)/C=C/c1ccc(OC)cc1 (stereo unspecified)
inactive: [1] | [3] | [10] | [4] | [5] | [6]

CC(C)=CCCC(C)=CC#N
inactive: [1] | [3] | [4] | [5] | [6]

Nc1cccc(N)n1
not listed: [2] | [6] | [10]
inactive: all other assays above

Nc1ccc(C(=O)OCCCOC(=O)c2ccc(N)cc2)cc1
inactive: [1] | [3] | [10] | [4] | [5] | [6]
